Data: PubChem BioAssay
The source made the active and inactive calls. Unless noted, the rule behind the calls is not given here.

Legend:
[1] = system: XIP peptide (Xip251-270) binding; test: small-molecule binders of XIP peptide, primary screen, biochemical, small-molecule microarray, fluorescence 635/667 nm, 0.1 µg/mL protein (AID 1182); conditions: fluorescent protein binding, 635 nm, higher = more signal, called active from +8 up or from −8 down
[2] = system: XIP peptide (Xip251-270); test: small-molecule binders of XIP peptide, primary screen, biochemical, small-molecule microarray, fluorescence 635/667 nm, 0.5 µg/mL protein (AID 1183); conditions: small-molecule microarray binding, fluorescence 635 nm; higher = more signal
[3] = Plasmodium falciparum growth inhibition, primary screen, strain 3D7, DAPI fluorescence, 100 nL (AID 1184);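 note: parasites grown inside human red blood cells in medium with human serum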; conditions: P. falciparum 3D7 growth, 3 d, higher = more signal
[4] = biological target: Homeobox protein Hox-A13 (Mus musculus) (UniProt Q62424); test: inhibitors of HoxA13-DNA binding, primary screen, biochemical, fluorescence polarization, labeled oligonucleotide (AID 1185); conditions: 15 min, higher = more signal, called active from +8 up or from −8 down
[5] = inhibitors of hydroxyurea-induced Chk1 phosphorylation, primary screen, imaging, HeLa, phospho-Chk1 antibody, percent positive cells (AID 1186); conditions: hydroxyurea-induced phospho-Chk1 immunofluorescence imaging, higher = more signal
[6] = inhibitors of hydroxyurea-induced Chk1 phosphorylation, primary screen, imaging, HeLa, phospho-Chk1 nuclear intensity (AID 1187); conditions: hydroxyurea-induced phospho-Chk1 immunofluorescence imaging, higher = more signal

Homeobox protein Hox-A13 (Mus musculus), sequence (Q62424 whole entry, looked up): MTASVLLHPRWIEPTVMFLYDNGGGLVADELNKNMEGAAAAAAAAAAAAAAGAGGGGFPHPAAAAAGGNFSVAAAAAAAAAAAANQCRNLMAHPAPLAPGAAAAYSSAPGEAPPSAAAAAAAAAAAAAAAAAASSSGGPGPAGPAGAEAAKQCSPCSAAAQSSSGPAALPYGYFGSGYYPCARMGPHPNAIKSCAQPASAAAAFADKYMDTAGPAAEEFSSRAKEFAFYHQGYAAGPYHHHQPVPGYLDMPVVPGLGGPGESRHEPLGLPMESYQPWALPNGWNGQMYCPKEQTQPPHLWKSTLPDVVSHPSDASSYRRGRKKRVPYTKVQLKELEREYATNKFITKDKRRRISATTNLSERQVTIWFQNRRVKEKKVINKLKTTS

Row | Compound | composite z-score [1] | composite z-score [2] | z-score [3] | z-score [4] | z-score [5] | z-score [6]
1 | O=C1O[C@H](c2ccccc2)[C@H](c2ccccc2)N2[C@H]1[C@@H](C(=O)NC[C@H](O)c1ccccc1)[C@]1(C(=O)Nc3ccc(C#CC4=CCCCC4)cc31)[C@H]2c1ccccc1OCCO | -0.0939 (inactive) | 0.203 | -0.285 | 1.5 (inactive) | 0.0263 (inactive) | -0.294 (inactive)
2 | CCCCN1CC=CC23O[C@@H]4C=CCOC(=O)[C@@H]4[C@H]2C(=O)N(CCCCCCO)[C@@H]3C1=O (some centres undefined) | 1.31 (inactive) | -1.46 | -0.198 | -4.53 (inactive) | -0.0344 (inactive) | -0.364 (inactive)
3 | C=CCNC(=O)[C@@H]1[C@H]2C(=O)O[C@H](c3ccccc3)[C@H](c3ccccc3)N2[C@H](c2ccc(OCCO)cc2)[C@@]12C(=O)N(C(=O)OCCOC)c1ccc(C#CCC(C(=O)OC)C(=O)OC)cc12 | 1.33 (inactive) | 0.743 | -2.11 | -1.17 (inactive) | 0.053 (inactive) | 0.0115 (inactive)
4 | CCN(CC)c1ccc(N2CC=CC34O[C@@H]5C=CCOC(=O)[C@@H]5[C@H]3C(=O)N(CCCCCCO)[C@@H]4C2=O)cc1 (some centres undefined) | 1.07 (inactive) | 0.659 | -0.897 | -5.54 (inactive) | 0.234 (inactive) | 0.722 (inactive)
5 | CC(C)NC(=O)[C@@H]1c2ccccc2C(=O)N(C(C)C)[C@H]1c1ccc(CO)cc1 | 0.736 (inactive) | 0.226 | -0.25 | -2.52 (inactive) | -0.0669 (inactive) | 0.385 (inactive)
6 | CCCC1(C(=O)OC)C=C2C(=C(c3ccccc3)C(=O)C2C)CN1 (centres undefined) | 0.774 (inactive) | 0.871 | -0.105 | -8.64 (active) | -0.323 (inactive) | -0.277 (inactive)
7 | COCCOC(=O)N1C(=O)[C@@]2(c3cc(C#Cc4ccc(OC)cc4)ccc31)[C@H](c1ccc(O)cc1)N1[C@H](c3ccccc3)[C@H](c3ccccc3)OC(=O)[C@H]1[C@@H]2C(=O)Nc1nc2ccccc2s1 | 0.691 (inactive) | 0.641 | -0.0098 | -0.183 (inactive) | -0.233 (inactive) | -0.215 (inactive)
8 | CCCCCN1CC=CC23O[C@@H]4C=CCOC(=O)[C@@H]4[C@H]2C(=O)N(C(C)CO)[C@@H]3C1=O (some centres undefined) | 0.379 (inactive) | -0.0756 | 0.795 | -4.96 (inactive) | 0.719 (inactive) | 0.149 (inactive)
9 | CCCCCCCCCCC(O)C1C=CC2C(=O)NC(=O)C2N1Nc1ccc(Cl)cc1Cl (centres undefined) | 3.34 (inactive) | -0.333 | -0.642 | -0.739 (inactive) | 0.387 (inactive) | 0.006 (inactive)
10 | CC[C@@H]1C=C(C(=O)O)[C@H](c2ccc(C)cc2)N1S(=O)(=O)c1ccc(C)cc1 | -0.143 (inactive) | 0.468 | 1.14 | -1.69 (inactive) | 0.723 (inactive) | 0.909 (inactive)
11 | COC(=O)[C@@]1(Cc2ccc(OC)cc2)[C@H]2c3cc(C(=O)N4CCCC4)n(CCc4ccc(O)c(O)c4)c3C[C@H]2CN1C(=O)c1ccccc1 | 1.75 (inactive) | 0.83 | -1.62 | -6.01 (inactive) | 0.264 (inactive) | 0.379 (inactive)
12 | C=C(C)[C@@H]1CC=C(C(O)C2C=CC3C(=O)NC(=O)C3N2Nc2ccc(Cl)cc2Cl)CC1 (some centres undefined) | -0.245 (inactive) | 0.468 | -0.52 | -5.46 (inactive) | 0.463 (inactive) | 0.154 (inactive)
13 | CN(C)CCCCCCNC(=O)[C@@H]1C[C@@H]2C(=O)N3CCC[C@H]3C(=O)N2[C@@H]1c1ccc(O)cc1 | 2.98 (inactive) | 0.929 | 0.199 | 0.647 (inactive) | -0.849 (inactive) | -0.147 (inactive)
14 | COc1ccc([Si](C)(C)[C@@H]2[C@@H](CC(=O)N3Cc4ccccc4C[C@H]3CO)O[C@]3(C(=O)N(Cc4cccc(N5CCC5=O)c4)c4ccccc43)[C@H]2C)cc1 | 0.607 (inactive) | 0.736 | -2.55 | -1.51 (inactive) | -0.342 (inactive) | -0.0386 (inactive)
15 | C=CCOC(=O)[C@H]1[C@@H]2C(=O)O[C@@H](c3ccccc3)[C@@H](c3ccccc3)N2[C@@H](c2ccc(OCCOC(=O)[C@H]3C[C@H]4C(=O)N[C@@H](CCCCN(C)C)C(=O)N4[C@H]3c3cccc(OCCO)c3)cc2)[C@]12C(=O)Nc1ccc(I)cc12 | 0.718 (inactive) | 0.634 | -0.355 | 5.48 (inactive) | -0.187 (inactive) | 0.0593 (inactive)
16 | COc1ccc([Si](C)(C)[C@H]2[C@H](CCn3cc([C@H](O)c4ccccc4)nn3)O[C@@]3(C(=O)N(C)c4ccccc43)[C@@H]2C)cc1 | 0.014 (inactive) | -0.325 | -1.52 | -6.41 (inactive) | -0.179 (inactive) | 0.36 (inactive)
17 | C=CCNC(=O)[C@H]1[C@@H]2C(=O)O[C@@H](c3ccccc3)[C@@H](c3ccccc3)N2[C@@H](c2ccc(OCCO)cc2)[C@]12C(=O)Nc1ccc(C#CCC(C(=O)OC)C(=O)OC)cc12 | 1.06 (inactive) | 0.635 | -2.03 | -2.29 (inactive) | 0.239 (inactive) | 0.514 (inactive)
18 | C=CC[C@]1(C(N)=O)COC(c2ccc(OCCCO)cc2)=N1 | -0.539 (inactive) | -0.0487 | 0.668 | -0.063 (inactive) | -0.551 (inactive) | -0.351 (inactive)
19 | O=C1C2C=CC(C(O)COCc3ccccc3)N(Nc3ccc([N+](=O)[O-])cc3)C2C(=O)N1c1ccccc1 (centres undefined) | -0.183 (inactive) | -0.006 | -1.2 | -3.13 (inactive) | 0.0045 (inactive) | 0.54 (inactive)
20 | CS(=O)(=O)CCOC(=O)C1=CC(CCCO)=CC(c2ccc(CN3CCCC3)cc2)N(Cc2cccc(OC(F)(F)F)c2)C=C1C(=O)OCCS(C)(=O)=O (centres undefined) | 0.211 (inactive) | 0.584 | -2.79 | -1.82 (inactive) | 0.157 (inactive) | 1.28 (inactive)
21 | C=CCOC(=O)[C@H]1[C@@H]2C(=O)O[C@@H](c3ccccc3)[C@@H](c3ccccc3)N2[C@@H](c2ccc(OCCOC(=O)[C@@H]3C[C@@H]4C(=O)N5CCC[C@H]5C(=O)N4[C@@H]3c3cccc(OCCO)c3)cc2)[C@]12C(=O)Nc1ccc(I)cc12 | 0.108 (inactive) | 0.792 | -1.66 | 2.03 (inactive) | 0.351 (inactive) | 0.557 (inactive)
22 | [N-]=[N+]=Nc1ccccc1C[C@@]1(C(=O)N2CCCCC2)N=C(c2ccc(OCCCO)cc2)O[C@@H]1c1ccccc1 | -0.0034 (inactive) | 0.727 | -2.19 | -5.04 (inactive) | -0.878 (inactive) | -0.654 (inactive)
23 | COc1cc(OC)c(C(O)C2C=CC3C(=O)NC(=O)C3N2Nc2ccccn2)cc1Br (centres undefined) | 0.654 (inactive) | 0.448 | 0.776 | -1.28 (inactive) | -0.143 (inactive) | -0.266 (inactive)
24 | CC(=CC1CCCCC1)[C@@H](NC(=O)c1cccnc1)c1ccc(-c2ccccc2)cc1 | -0.486 (inactive) | -0.434 | -0.412 | -0.427 (inactive) | 1.6 (inactive) | -0.72 (inactive)
